VDR inhibitor – Inhibitors of the vitamin D receptor (VDR): qHTS; VDR-SRC2-3 peptide fluorescence polarization, 2 h; Vitamin D3 receptor (Homo sapiens), P11473; 400,000 tested, 0.93% active; Potency, µM, usual class: inhibitors
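Compounds are added to VDR with labelled SRC2-3 coactivator peptide and held 2 h at room temperature. Inhibition of the VDR–peptide interaction is then read as a change in fluorescence polarization.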
BAZ2B inh – qHTS Assay for Inhibitors of BAZ2B | 360,000 tested, 4.4% active | AlphaScreen BAZ2B-H3K14Ac peptide displacement | Potency, µM (highest dose often 114 µM), actives largely listed as inhibitors; note: nearly all actives have a fitted effect of over 60% in size
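AlphaScreen displacement of biotin-H3(5-23)K14Ac peptide (50 nM final) from BAZ2B (50 nM final) in PBS pH 7.4, 0.01% Tween-20; complex preformed 30 min RT, then compounds (top 110 uM) 30 min RT, beads 20 min dark.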
HP1b chromo inh – HTS for Inhibitors of HP1-beta Chromodomain Interactions with Methylated Histone Tails; 390,000 tested, 0.56% active; AlphaScreen HP1-beta / biotin-H3K9me3 peptide binding; Potency, µM (series often up to 114 µM), usual class: inhibitors; note: nearly all actives have a fitted effect of over 70% in size
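AlphaScreen: HP1-beta (50 nM) preformed 30 min with biotin-H3(1-18)K9me3 peptide (50 nM) in PBS pH 7.4, 0.01% Tween-20. Compound added for 30 min at RT, then streptavidin donor/nickel chelate acceptor beads (10 ug/mL) for 30 min.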
PLK1 PBD block – qHTS for Inhibitors of PLK1-PDB (polo-like kinase 1 - polo-box domain): Primary Screen | Plk1 PBD binding of FITC phosphopeptide, fluorescence polarization | Potency, µM, actives largely listed as inhibitors | 360,000 tested, 2.8% active | AID 720504, 2013; note: series mostly up to about 57 µM; nearly all actives have a fitted effect of over 65% in size
G9a inh – qHTS Assay for Inhibitors of Histone Lysine Methyltransferase G9a. 350,000 tested, 8.8% active. Histone-lysine N-methyltransferase EHMT2 (Homo sapiens), Q96KQ7. G9a H3K9 monomethylation, AlphaScreen, 2 h. Potency, µM (top dose mostly 102 µM), most hits filed as inhibitors; note: nearly all actives have a fitted effect of over 75% in size
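AlphaScreen read-out: biotin-H3K9 peptide (500 nM) methylation by 20 nM enzyme with 20 uM SAM, 2 h at room temperature after 15 min compound preincubation; anti-monomethyl H3K9 antibody plus donor/acceptor beads, 10 min dark.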
JMJD2A Tudor inh – qHTS Assay for Inhibitors of JMJD2A-Tudor Domain. Lysine-specific demethylase 4A (Homo sapiens), O75164. AlphaScreen JMJD2A-Tudor / H3K4me3 peptide binding. Potency, µM (doses to about 114 µM), most hits filed as inhibitors. 390,000 tested, 4.4% active. AID 504339, 2011; note: nearly all actives have a fitted effect of over 50% in size
Each line names hits and unclear results; the compound was inactive in the other large screens. Hits are enriched below; roughly 11% of the tested compounds scored in any of these assays. Calls come from the whole dose curve; as a rule, active = well fitted curve in the direction sought with a large enough effect; inconclusive = small, poorly fitted or top-dose-only effect, or another doubt; inactive = no such curve, though single readings can be large; an effect the other way counts as inactive or inconclusive.

CCOC(=O)CSC1=C(C#N)C(c2ccccc2OCC)C(C#N)C(=O)N1 (stereo not given)	G9a inh inconclusive
CCCCOc1cccc(C(=O)N(Cc2ccc(Br)o2)C2CCS(=O)(=O)C2)c1 (stereo not given)	none (no result: PLK1 PBD block)
N=c1n(CCN2CCCCC2)c2ccccc2n1CC(O)COc1ccc(Cl)cc1Cl (stereo not given)	G9a inh inconclusive (no result: PLK1 PBD block)
Cc1ccc(-c2nc(S(=O)(=O)c3ccc(C)cc3)c(N3CCOCC3)o2)cc1	VDR inhibitor inconclusive, BAZ2B inh inconclusive, HP1b chromo inh inconclusive, G9a inh 4.47µM, JMJD2A Tudor inh 79.4µM
COc1ccc(-c2cnnc(N/N=C/c3ccc(O)c(O)c3)n2)cc1	BAZ2B inh 45µM, JMJD2A Tudor inh 40µM
COc1cccc(N2CCN(C(=O)c3ccc(NC(=O)c4nsc5ccccc45)cc3)CC2)c1	none (no result: PLK1 PBD block)
CCNc1ccc(S(=O)(=O)N(C)C)cc1NCC(=O)Nc1ccccc1F	G9a inh inconclusive
COc1cc(C)cc(C(=O)O)c1C1=C(O)c2cccc(O)c2C(=O)C1=O	BAZ2B inh 56µM, PLK1 PBD block inconclusive, G9a inh inconclusive, JMJD2A Tudor inh 79µM
Cc1ccc(COc2ccccc2C(=S)N2CCCC2)cc1	PLK1 PBD block inconclusive, G9a inh 13µM
Cc1n[nH]c(=S)n1/N=C/c1c(O)ccc2ccccc12	JMJD2A Tudor inh inconclusive (no result: G9a inh)
O=S1(=O)CCC(NCC2CCCO2)C1 (stereo not given)	G9a inh 50µM
Oc1ccc(C2C(c3ccccc3)=NN=C(c3ccccc3F)N2O)c(O)c1 (stereo not given)	BAZ2B inh inconclusive, G9a inh 50µM
CCN(CC(=O)Nc1c(F)cccc1F)C(=O)c1cccc(S(=O)(=O)N2CCc3ccccc3C2)c1	none
CC(C)C[C@H](NC(=O)c1nc[nH]c1C(=O)NCc1ccc(CNC(=O)OC(C)(C)C)cc1)C(=O)OCc1ccccc1	none
NCC(=O)Nc1cccc(-c2nn3c(=O)cc(N4CCNCC4)nc3s2)c1	none (no result: VDR inhibitor, BAZ2B inh, HP1b chromo inh, PLK1 PBD block, G9a inh)
CCOC(=O)CCn1cnc2onc(-c3cc(OC)ccc3Cl)c2c1=O	none (no result: PLK1 PBD block)
O=C(O)C(Cc1ccccc1)N1C(=O)c2cccc3cccc(c23)C1=O (stereo not given)	none
CC1CC(=O)C(C(C2=C(O)CC(C)CC2=O)c2ccccc2)=C(O)C1 (stereo not given)	VDR inhibitor inconclusive, PLK1 PBD block 11.9µM (no result: BAZ2B inh, G9a inh)
C/C(=N\Nc1ccc(Cl)c(C(=O)O)c1)c1ccc2c(c1)OCO2	BAZ2B inh inconclusive, G9a inh 4.5µM
CC(NC(=O)C(C)(C)C)C(c1cccs1)N1CCOCC1 (stereo not given)	none
CC(OC(=O)Cc1n[nH]c(=O)c2ccccc12)C(=O)N(C)c1ccccc1 (stereo not given)	none (no result: VDR inhibitor, BAZ2B inh, HP1b chromo inh, G9a inh, JMJD2A Tudor inh)
COC(=O)C(C)Sc1nc2c(c(=O)[nH]c(=O)n2C)n1CCC(C)C (stereo not given)	none
COC(=O)c1ccc2nc(C)cc(Nc3ccc(N(C)C)cc3)c2c1	BAZ2B inh 40µM, G9a inh 50µM, JMJD2A Tudor inh inconclusive
CCOC(=O)c1ccc(N2C(=O)c3[nH]nc(-c4ccccc4)c3C2c2ccc(CC)cc2)cc1 (stereo not given)	none (no result: BAZ2B inh, PLK1 PBD block)
Cc1ccc(CCN2CC(C(=O)NCCN(C)C)CC2=O)cc1 (stereo not given)	none
Cc1ccc2nsnc2c1NC(=O)c1cncc(Br)c1	G9a inh 56.2µM
COc1ccc(-n2c(Cc3cccn3C)nnc2SCC(=O)Nc2cccc(C)c2C)cc1	BAZ2B inh inconclusive, G9a inh 44.7µM, JMJD2A Tudor inh inconclusive
CCN(CC)CCNC(=O)c1ccc(NC(=O)c2cccc(S(=O)(=O)N3CCc4ccccc43)c2)cc1	HP1b chromo inh inconclusive, G9a inh 31.6µM, JMJD2A Tudor inh inconclusive
O=C(c1ccc2c(c1)[nH]c(=S)n1c3ccccc3nc21)N1CCN(c2cccc(Cl)c2)CC1	G9a inh inconclusive
O=C(CSc1ncn[nH]1)Nc1cc(S(=O)(=O)N2CCCC2)ccc1Cl	PLK1 PBD block 30µM, G9a inh inconclusive (no result: BAZ2B inh)
CC1=CN2C(=N)/C(=C/c3ccc([N+](=O)[O-])o3)C(=O)N=C2S1	VDR inhibitor inconclusive, BAZ2B inh 45µM, HP1b chromo inh inconclusive, PLK1 PBD block inconclusive, G9a inh inconclusive, JMJD2A Tudor inh 79µM
CCn1cnc2c(Nc3ccc(CCC(=O)N=C(N)N)cc3)nc(C#N)nc21	none (no result: VDR inhibitor, BAZ2B inh, HP1b chromo inh, PLK1 PBD block, G9a inh)
COc1ccc2c(c1OC)OCC2C (stereo not given)	none (no result: BAZ2B inh, G9a inh)

Screening data as filed in PubChem.
